40 compounds from PubChem BioAssay (NCI) can be followed below.

About 83,000 compounds went through this panel and 20% of them were active in at least one assay; those are over-represented in the sample as a whole.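 Plates (96-well) were seeded with cells, treated with compound at one concentration, and incubated for 48 hours before percent growth was determined.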 Values without a mark were called inactive. Active and inactive are the calls of the source.

The subject of this assay is SR leukemia. Nature of the assay: NCI-60 one-dose screen, 48 h (100 = growth as untreated, 0 = no growth, -100 = all killed). As to conditions: 10 µM unless noted. As to the method: Growth inhibition of the SR human tumor cell line is measured as a screen for anti-cancer activity. Cells are grown in 96 well plates and exposed to the test compound for 48 hours. Compounds are tested at a single concentration, which is 10^-5 M for most compounds. The reported endpoint is percent growth (GI% or GIPRCNT), where numbers from 0 - 100% represent growth inhibition, and numbers from -100% - 0 represent cell death. For example, a value of 40 represents 60% growth inhibition. A value of 0 means no net growth occurred over the course of the experiment. A value of -40 indicates 40% of cells at the beginning of the experiment died by the end of the experiment. A value of -100 means all cells are dead at the end of the experiment.
NCI-60 Human Tumor Cell Lines Screen was performed using the standard one-dose NCI protocol, which is described in more detail at https://dtp.cancer.gov/discovery_development/nci-60/default.htm.
Compounds with GIPRCNT values below 10 were considered active. Activity score was based on GIPRCNT using the following formula: […]
Score is 0 for GIPRCNT values of 100 or above, 50 for GIPRCNT values of 0, and 100 for GIPRCNT values of -100.
Consider `CCOC(=O)C1=CN(C)C=C(C(=O)OCC)C1c1cc(Br)c(OCC)c(OC)c1`, for which the growth was -0.61% (active).
On to `COc1cc(C(=O)Nc2ccc(-c3nc4ccccc4[nH]3)cc2)cc(OC)c1OC`, for which the growth is 10.1%.
Regarding `O=C(/C=C/c1ccc(F)cc1)c1ccc(Nc2nc(NCCO)nc(Nc3ccc(Cl)cc3)n2)cc1`, the growth was 25.8%.
In the case of `Cn1c(/C=C(\C#N)c2ccccc2)nc2c(N3CCOCC3)nc(Cl)nc21`, the growth is 10.7%.
`CCOC(=O)C(CC(=O)O)=C(C(=O)OCC)C(=O)OCC`: the growth is 95.8%.
Under `COc1ccc(/C=C/C(=O)c2ccc3cc(OC)c(OC)cc3c2)cc1OC` stands 3.83% (active).
On to `c1ccc(-c2ccc(-c3nc4ccccc4[nH]3)cc2)cc1`, for which the growth was 58.8%.
On to `Cn1c2c(c(=O)[nH]c1=O)NC1=C(C(=O)c3ccccc31)C1(C=C(O)c3ccccc31)N2` (stereo not given), for which the growth is 47.6%.
As to `COC(=O)/C(CCC=C(C)C)=C1\[C@@H](OC(C)=O)C[C@@]2(C)[C@H]1CC(=O)N[C@H]1[C@@]3(C)CCNC(=O)[C@@H](C)[C@@H]3CC[C@@]12C`, the growth was 103%.
To `CC(=O)O[C@@H]1/C=C/C(=O)N[C@@H](C)CCC/C=C/[C@@H]2CCC[C@H]21` belongs 87.4%; to `CCOc1ccc(-c2nonc2NC(=O)c2cccc(C)c2)cc1OCC`, -34.7% (active).
To `O=C(NCCCN1CCC(N2CCCCC2)CC1)C1=Cc2cc(Br)ccc2OC1` belongs 11.4%; to `COc1ccccc1C1=C(Br)C(=O)c2nc(C)ccc2C1=O`, 105%; to `Nc1nc(Nc2cccc(F)c2)nc2ccccc12`, 13.2%.
Consider `N#Cc1c(N)nc2c(c1N)C(c1ccc(F)cc1)c1ccc(N)cc1O2` (stereo not given), for which the growth is 93%.
With `O=C(/C=C/c1ccccn1)c1ccc(OCc2nnc(-c3ccc(Cl)cc3)o2)cc1`, the growth was -11.7% (active).
Take `COc1ccc(N2C(=O)CC(c3cc(OC)c(OC)c(OC)c3)C3C2=NC(=O)N3C)cc1` (stereo not given): the growth is 126%.
Consider `COc1ccc(-c2c(-c3ccc(OC)c(O)c3)cnc3ncnn23)cc1`, for which the growth was 109%.
As to `OC(c1ccccc1)c1nnc(SCc2ccccc2)n1Cc1ccccc1` (stereo not given), the growth was 42.5%.
In the case of `COc1ccc2[nH]c(O)c(N=NC(=O)c3oc4ccccc4c3C)c2c1`, the growth is 43.5%.
As to `COc1cc2nc(NC3CCC3)nc(NC3CCN(C(C)C)CC3)c2cc1OC`, the growth is 2.34% (active).
Regarding `Cn1c(=O)n(C)c2cc(CNCCNc3ccnc4cc(Cl)ccc34)ccc21`, the growth was 3.33% (active).
As for `CCOC(=O)CSc1c(-c2ccccc2)c2cc(Cl)ccc2[nH]c1=O`, the growth was 75.8%.
`CCOC(=O)c1sc(-c2ccc(OS(=O)(=O)c3ccccc3[N+](=O)[O-])c(C=O)c2)nc1C`: the growth was 9.06% (active).
Under `CC[C@H](C)[C@@H](C(=O)OC)n1cc(CNC(=O)[C@@H](Cc2ccccc2)NC(=O)OCc2ccccc2)nn1` stands 103%; under `COC(=O)[C@H](NC(=O)C1(C)CCC[C@]2(C)[C@H]3C[C@H]4C(C(C)C)=C[C@]3(CC[C@@H]12)[C@@H]1C(=O)CCC(=O)[C@@H]14)C(C)C` (stereo not given in full), 89.7%; under `COc1ccc2c(c1)C=C1CSCC3=Cc4cc(OC)ccc4OC13O2`, 27%.
On to `CCOC(=O)c1cnc2c(C)cccc2c1Nc1ccc(C(C)=O)cc1`, for which the growth was -28.5% (active).
In the case of `N[C@@H](CC/[N+]([O-])=N/O)C(=O)O`, the growth is 126%.
On to `COc1cccc(C(=O)NC(c2ccc(C)cc2)c2cc(Cl)c3cccnc3c2O)c1` (stereo not given), for which the growth is 11.3%.
Consider `CCN(CC)CCCNc1ccnc2cc3ccccc3cc12`, for which the growth was 77.5%.
For the compound `CS(=O)(=O)Nc1ccc(C(=O)NC(C(=O)NO)c2ccc(-c3cccc(F)c3)cc2)cc1` (stereo not given), the growth was 78.8%.
With `COc1ccc(C2=C(c3cccc(OC)c3)C(=O)c3ccc(C)nc3C2=O)cc1`, the growth was 28.5%.
For the compound `C[n+]1c2ccccc2nc2ccc(NCCO)cc21`, the growth was 60.3%.
To `CC(C)CCNCC(O)Cn1c2ccccc2c2ccccc21` (stereo not given) belongs 3.35% (active); to `Cc1ccc2nc(NC(=O)CSC(=S)N3CCN(c4ccccc4)CC3)sc2c1`, 98.7%; to `CCN1C(=O)N(c2ccccc2)C2NN=c3s/c(=C4\C(=O)N(C(C)C)c5ccccc54)c(=O)n3C21` (stereo not given), 14.6%.
To `Cc1ccc(C2CC(c3ccc(Nc4nc(NCCO)nc(Nc5ccc(Cl)cc5)n4)cc3)=NN2c2cc(Cl)cc(Cl)c2)cc1` (stereo not given) belongs 107%.
Turning to `CNC(=O)c1cc(Oc2ccc(CC(=O)Nc3cc(C(C)(C)C)cn3C)cc2)ccn1`, the growth is 75.5%.
As to `COc1ccc(S(=O)(=O)N(Cc2ccc3c(n2)C=CC(C)(C)O3)C2CCC2)cc1OC`, the growth was -40% (active).
